Source: PubChem BioAssay
Activity calls are given as the source filed them.

Experiments:
[1] = tested on: PRMT1 (protein arginine N-methyltransferase 1); test: small molecules binding arginine methyltransferase PRMT1 – biochemical, small-molecule microarray, 635 nm fluorescence, primary screen (AID 1088); conditions: higher = more signal;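 further: binding of Prmt1 protein to compounds spotted on small-molecule microarray slides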
[2] = growth effects on S. cerevisiae YJM789 – YJM789 clinical isolate, OD600, 24 h, basal, primary screen (AID 1089); conditions: higher = more signal, called active from +8 up or from −8 down unless noted;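 further: growth of clinical yeast isolate S. cerevisiae YJM 789 seeded 1000 cells per well; test concentration not given here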
[3] = S. pombe growth modifiers, basal conditions – strain 972, OD600, 24 h, no modulator, primary screen (AID 1090);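 further: basal condition with compound alone and no growth modifier present; test concentration not given here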; conditions: S. pombe 972 growth; higher = more signal, called active from +8 up or from −8 down unless noted
[4] = budding yeast growth modifiers under rapamycin – strain BY4716, OD600, 96 h, primary screen (AID 1091); further: test concentration not given here; conditions: S. cerevisiae BY4716 + rapamycin; higher = more signal, called active from +8 up or from −8 down unless noted
[5] = target: Torsin-1A-interacting protein 2 (Homo sapiens) (UniProt Q8NFQ8); test: small molecules binding lysate-expressed LULL1 – cell lysate, human LULL1 lysate, 635/667 nm fluorescence, primary screen (AID 1092); conditions: small-molecule microarray, hLULL1 lysate binding, 635 nm fluorescence; higher = more signal;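 further: probe is lysate of COS7 cells overexpressing human LULL1; score merges per-feature 667 nm fluorescence with signal-to-noise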
Chain of Torsin-1A-interacting protein 2 (Homo sapiens) (Q8NFQ8 whole entry, looked up): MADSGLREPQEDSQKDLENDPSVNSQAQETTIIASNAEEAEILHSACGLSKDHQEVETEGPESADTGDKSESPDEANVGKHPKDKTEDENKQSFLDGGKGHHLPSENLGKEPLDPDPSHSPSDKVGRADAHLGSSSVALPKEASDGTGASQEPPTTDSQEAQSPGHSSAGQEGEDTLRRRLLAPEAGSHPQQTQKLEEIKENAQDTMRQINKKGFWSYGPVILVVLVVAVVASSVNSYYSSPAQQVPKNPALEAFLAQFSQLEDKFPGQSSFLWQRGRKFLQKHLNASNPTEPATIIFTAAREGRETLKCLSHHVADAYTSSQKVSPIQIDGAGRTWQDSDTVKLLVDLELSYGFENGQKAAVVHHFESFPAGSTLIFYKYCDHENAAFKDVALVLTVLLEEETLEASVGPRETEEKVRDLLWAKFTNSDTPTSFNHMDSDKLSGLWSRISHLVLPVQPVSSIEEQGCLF

[6] = optical density change of DRC41 E. coli – strain DRC41, OD650, 24 h, E. coli filamentation project, primary screen (AID 1093);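 further: MC1000 strain lacking acrAB efflux and sulA so SOS filamentation is blocked; test concentration not given here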; conditions: E. coli DRC41 growth; higher = more signal, called active from +8 up or from −8 down unless noted
[7] = probe aLefty2 binding to arrayed compounds – biochemical, biotinylated probe, 635/667 nm fluorescence, primary screen (AID 1094); conditions: higher = more signal; small-molecule microarray, probe aLefty2, fluorescence unless noted;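 further: score merges spot fluorescence near 667 nm with spot signal-to-noise ratio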
[8] = tested on: Noggin (protein binding on small-molecule microarray); test: small molecules binding Noggin protein – biochemical, 635/667 nm fluorescence, primary screen (AID 1095); conditions: 635 nm fluorescence, higher = more signal;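 further: score merges 667 nm feature fluorescence with signal to noise over triplicate slides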
[9] = target: Neurogenic locus notch homolog protein 3 (Homo sapiens) (UniProt Q9UM47); test: small molecules binding NOTCH3 protein – biochemical, 635/667 nm fluorescence, primary screen (AID 1096); conditions: small-molecule microarray, 635 nm fluorescence, higher = more signal
Chain of Neurogenic locus notch homolog protein 3 (Homo sapiens) (Q9UM47 whole entry, looked up): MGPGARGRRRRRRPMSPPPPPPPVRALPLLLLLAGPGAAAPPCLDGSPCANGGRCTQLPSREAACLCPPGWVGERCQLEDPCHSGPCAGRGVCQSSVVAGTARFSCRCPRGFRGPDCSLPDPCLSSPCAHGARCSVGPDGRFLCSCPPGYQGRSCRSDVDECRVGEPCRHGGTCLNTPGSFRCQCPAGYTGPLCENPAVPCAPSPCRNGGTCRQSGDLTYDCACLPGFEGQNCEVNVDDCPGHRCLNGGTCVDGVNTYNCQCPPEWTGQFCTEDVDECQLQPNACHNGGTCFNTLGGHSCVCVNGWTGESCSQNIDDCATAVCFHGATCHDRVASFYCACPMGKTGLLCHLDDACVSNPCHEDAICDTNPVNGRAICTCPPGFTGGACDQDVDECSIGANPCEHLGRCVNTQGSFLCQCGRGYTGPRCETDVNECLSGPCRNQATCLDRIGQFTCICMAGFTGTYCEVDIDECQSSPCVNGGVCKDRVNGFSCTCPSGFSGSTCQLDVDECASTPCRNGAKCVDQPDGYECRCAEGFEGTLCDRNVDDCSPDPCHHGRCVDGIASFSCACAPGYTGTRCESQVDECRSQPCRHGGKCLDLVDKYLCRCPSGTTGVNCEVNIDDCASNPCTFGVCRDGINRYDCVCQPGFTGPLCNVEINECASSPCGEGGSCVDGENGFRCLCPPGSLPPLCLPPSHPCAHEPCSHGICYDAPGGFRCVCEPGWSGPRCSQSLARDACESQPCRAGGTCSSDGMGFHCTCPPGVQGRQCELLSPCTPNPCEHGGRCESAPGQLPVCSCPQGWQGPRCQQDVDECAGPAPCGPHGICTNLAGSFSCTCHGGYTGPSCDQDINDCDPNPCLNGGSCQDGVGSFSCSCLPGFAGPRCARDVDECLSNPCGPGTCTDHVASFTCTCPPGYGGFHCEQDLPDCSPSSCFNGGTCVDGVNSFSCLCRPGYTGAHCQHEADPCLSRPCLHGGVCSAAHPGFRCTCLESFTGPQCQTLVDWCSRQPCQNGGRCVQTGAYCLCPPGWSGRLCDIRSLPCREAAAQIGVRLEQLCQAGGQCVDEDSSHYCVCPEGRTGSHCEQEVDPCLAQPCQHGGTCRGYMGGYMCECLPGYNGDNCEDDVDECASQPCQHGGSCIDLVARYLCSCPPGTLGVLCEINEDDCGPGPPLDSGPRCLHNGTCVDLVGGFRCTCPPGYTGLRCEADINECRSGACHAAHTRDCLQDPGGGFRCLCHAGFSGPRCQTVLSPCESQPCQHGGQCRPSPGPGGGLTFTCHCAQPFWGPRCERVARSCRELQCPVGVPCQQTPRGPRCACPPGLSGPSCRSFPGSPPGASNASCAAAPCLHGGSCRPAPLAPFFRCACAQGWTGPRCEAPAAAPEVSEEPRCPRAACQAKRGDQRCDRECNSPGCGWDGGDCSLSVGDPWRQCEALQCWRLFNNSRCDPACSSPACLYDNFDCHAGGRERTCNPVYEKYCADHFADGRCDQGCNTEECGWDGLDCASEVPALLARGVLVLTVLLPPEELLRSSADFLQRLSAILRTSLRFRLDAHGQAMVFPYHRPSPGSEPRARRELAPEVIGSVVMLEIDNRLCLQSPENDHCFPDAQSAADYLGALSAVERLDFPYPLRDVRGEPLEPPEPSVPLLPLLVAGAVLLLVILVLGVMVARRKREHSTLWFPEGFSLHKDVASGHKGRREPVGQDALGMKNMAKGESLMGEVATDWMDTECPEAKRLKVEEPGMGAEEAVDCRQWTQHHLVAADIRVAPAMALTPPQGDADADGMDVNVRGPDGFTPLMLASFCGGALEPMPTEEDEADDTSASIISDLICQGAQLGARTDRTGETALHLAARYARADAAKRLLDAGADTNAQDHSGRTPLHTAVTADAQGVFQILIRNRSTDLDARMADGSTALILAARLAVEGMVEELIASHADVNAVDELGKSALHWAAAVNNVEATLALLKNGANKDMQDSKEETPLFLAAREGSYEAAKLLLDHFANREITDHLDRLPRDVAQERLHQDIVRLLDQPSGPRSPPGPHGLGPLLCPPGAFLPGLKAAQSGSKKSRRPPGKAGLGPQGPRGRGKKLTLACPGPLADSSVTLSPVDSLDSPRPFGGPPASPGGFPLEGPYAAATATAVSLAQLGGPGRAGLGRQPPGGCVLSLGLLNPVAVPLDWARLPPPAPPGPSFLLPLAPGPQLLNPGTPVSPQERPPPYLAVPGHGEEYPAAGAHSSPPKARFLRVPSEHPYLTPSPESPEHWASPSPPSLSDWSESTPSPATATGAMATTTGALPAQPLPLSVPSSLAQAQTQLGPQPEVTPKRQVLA

[10] = probe aEGFR binding to arrayed compounds – biochemical, biotinylated probe, 635/667 nm fluorescence, primary screen (AID 1097); conditions: higher = more signal; small-molecule microarray, probe aEGFR, fluorescence unless noted;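 further: probe is a biotinylated anti-EGFR antibody binding compounds printed on slides; score combines fluorescence near 667 nm and signal to noise of each spot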
[11] = tested on: Plasmodium falciparum Sir2 (PF13_0152, Sir2A); test: Plasmodium falciparum Sir2A binding compounds – biochemical, small-molecule microarray, 635 nm fluorescence, primary screen (AID 1098); conditions: fluorescence 635 nm, higher = more signal;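 further: score merges spot fluorescence intensity with its signal-to-noise ratio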
[12] = probe aDKK1 binding to arrayed compounds – biochemical, biotinylated probe, 635/667 nm fluorescence, primary screen (AID 1099); conditions: higher = more signal; small-molecule microarray, probe aDKK1, fluorescence unless noted;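 further: score merges 667nm spot fluorescence with signal to noise across triplicate slides; reference of the scale not given here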
[13] = probe aCHRDL2 binding to arrayed compounds – biochemical, biotinylated probe, 635/667 nm fluorescence, primary screen (AID 1100); conditions: higher = more signal; small-molecule microarray, probe aCHRDL2, fluorescence unless noted
[14] = change in splice reporter luminescence, either direction, cell-based, HEK293, spliceosome inhibition project, primary screen (AID 1101); conditions: HEK293 splicing luciferase reporter, 24 h; higher = more signal, called active from +8 up or from −8 down unless noted;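 further: HEK293 cells carrying a splicing-competent luciferase reporter gene; test concentration not given here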
[15] = target: Fibroblast growth factor 10 (Homo sapiens) (UniProt O15520); test: compounds binding fibroblast growth factor 10 – biochemical, small-molecule microarray, 635 nm fluorescence, primary screen (AID 1102); conditions: FGF10 binding, fluorescence 635 nm, higher = more signal
Chain of Fibroblast growth factor 10 (Homo sapiens) (O15520 whole entry, looked up): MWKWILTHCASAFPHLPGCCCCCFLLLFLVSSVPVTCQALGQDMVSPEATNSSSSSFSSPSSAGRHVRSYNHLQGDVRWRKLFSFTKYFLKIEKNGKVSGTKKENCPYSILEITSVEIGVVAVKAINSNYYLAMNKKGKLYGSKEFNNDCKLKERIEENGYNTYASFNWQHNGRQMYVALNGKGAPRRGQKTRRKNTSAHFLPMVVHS

[16] = tested on: glycogen synthase kinase-3 (GSK3A per assay name; protocol says GSK3B); test: compounds binding glycogen synthase kinase-3 – biochemical, small-molecule microarray, 635 nm fluorescence, GSK3A, primary screen (AID 1103); conditions: fluorescence 635 nm, higher = more signal; further: the record names both GSK3A and GSK3B
[17] = target: Epidermal growth factor receptor (Homo sapiens) (UniProt P00533); test: compounds binding epidermal growth factor receptor – biochemical, small-molecule microarray, 635 nm fluorescence, primary screen (AID 1104); conditions: EGFR binding, higher = more signal;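 further: score merges 667 nm emission intensity with spot signal to noise over triplicate slides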
Chain of Epidermal growth factor receptor (Homo sapiens) (P00533 whole entry, looked up): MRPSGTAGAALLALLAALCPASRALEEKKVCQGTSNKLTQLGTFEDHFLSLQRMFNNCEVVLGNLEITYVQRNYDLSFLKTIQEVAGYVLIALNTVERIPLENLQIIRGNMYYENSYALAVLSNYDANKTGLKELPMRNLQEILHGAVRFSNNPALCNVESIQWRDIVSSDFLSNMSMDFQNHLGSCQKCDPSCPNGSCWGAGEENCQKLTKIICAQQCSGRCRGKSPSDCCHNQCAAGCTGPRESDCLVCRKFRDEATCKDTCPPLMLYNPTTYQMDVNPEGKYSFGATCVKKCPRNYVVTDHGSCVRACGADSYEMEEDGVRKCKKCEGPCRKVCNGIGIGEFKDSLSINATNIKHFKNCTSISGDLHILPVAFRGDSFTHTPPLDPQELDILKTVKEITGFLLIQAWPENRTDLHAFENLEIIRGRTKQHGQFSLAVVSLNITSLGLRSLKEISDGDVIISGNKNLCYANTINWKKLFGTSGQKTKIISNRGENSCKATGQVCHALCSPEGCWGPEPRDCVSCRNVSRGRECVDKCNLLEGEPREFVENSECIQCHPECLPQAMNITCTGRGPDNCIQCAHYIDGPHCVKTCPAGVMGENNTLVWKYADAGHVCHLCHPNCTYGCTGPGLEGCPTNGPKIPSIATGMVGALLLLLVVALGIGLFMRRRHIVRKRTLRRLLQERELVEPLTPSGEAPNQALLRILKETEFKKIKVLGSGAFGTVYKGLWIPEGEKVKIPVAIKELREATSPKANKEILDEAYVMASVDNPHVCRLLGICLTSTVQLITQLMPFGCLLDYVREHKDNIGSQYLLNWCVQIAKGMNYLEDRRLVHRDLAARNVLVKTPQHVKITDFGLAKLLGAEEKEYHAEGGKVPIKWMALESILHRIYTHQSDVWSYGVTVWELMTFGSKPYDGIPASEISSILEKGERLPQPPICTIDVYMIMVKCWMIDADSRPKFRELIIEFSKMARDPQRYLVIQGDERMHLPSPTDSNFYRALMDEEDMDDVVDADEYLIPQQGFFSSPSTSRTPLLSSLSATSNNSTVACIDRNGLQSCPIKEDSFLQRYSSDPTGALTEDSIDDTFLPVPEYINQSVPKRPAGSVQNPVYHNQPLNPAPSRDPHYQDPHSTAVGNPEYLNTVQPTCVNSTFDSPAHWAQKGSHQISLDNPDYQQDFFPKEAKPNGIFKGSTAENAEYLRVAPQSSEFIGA

[18] = target: Follistatin-related protein 3 (Homo sapiens) (UniProt O95633); test: compounds binding follistatin-related protein 3 – biochemical, small-molecule microarray, 635 nm fluorescence, primary screen (AID 1105); conditions: FSTL3 binding, higher = more signal;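 further: score merges emission near 667 nm and signal to noise per printed spot across three slides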
Chain of Follistatin-related protein 3 (Homo sapiens) (O95633 whole entry, looked up): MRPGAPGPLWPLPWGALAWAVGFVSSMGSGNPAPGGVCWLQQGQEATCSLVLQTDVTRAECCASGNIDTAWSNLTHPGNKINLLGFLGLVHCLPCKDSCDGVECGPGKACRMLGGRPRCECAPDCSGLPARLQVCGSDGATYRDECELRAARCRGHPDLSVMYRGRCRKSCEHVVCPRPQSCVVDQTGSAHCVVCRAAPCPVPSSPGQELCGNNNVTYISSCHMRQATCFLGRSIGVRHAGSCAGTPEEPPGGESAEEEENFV

[19] = target: Dickkopf-related protein 1 (Homo sapiens) (UniProt O94907); test: small molecules binding DKK1 protein – biochemical, small-molecule microarray, 635 nm fluorescence scan, primary screen (AID 1106); conditions: higher = more signal;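 further: score merges emission near 667 nm with signal to noise over three replicate slides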
Chain of Dickkopf-related protein 1 (Homo sapiens) (O94907 whole entry, looked up): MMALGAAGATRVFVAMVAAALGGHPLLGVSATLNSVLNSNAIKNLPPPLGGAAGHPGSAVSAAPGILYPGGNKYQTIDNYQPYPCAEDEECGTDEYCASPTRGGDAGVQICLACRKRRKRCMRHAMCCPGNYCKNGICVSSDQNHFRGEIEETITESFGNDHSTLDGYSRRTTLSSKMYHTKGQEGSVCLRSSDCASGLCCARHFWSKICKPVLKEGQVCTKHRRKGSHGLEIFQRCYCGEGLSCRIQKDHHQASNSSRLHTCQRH

[20] = tested on: Inhibin beta A chain (activin A); test: small molecules binding activin A – biochemical, small-molecule microarray, 635 nm fluorescence scan, primary screen (AID 1107); conditions: INHBA, higher = more signal;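 further: mouse activin A protein probed at 4.33 µg/mL on printed slides; score merges bound-protein fluorescence near 667 nm with spot signal-to-noise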

| SMILES | composite z-score [1] | z-score [2] | z-score [3] | z-score [4] | composite z-score [5] | z-score [6] | composite z-score [7] | composite z-score [8] | composite z-score [9] | composite z-score [10] | composite z-score [11] | composite z-score [12] | composite z-score [13] | z-score [14] | composite z-score [15] | composite z-score [16] | composite z-score [17] | composite z-score [18] | composite z-score [19] | composite z-score [20] |
| --- | --- | --- | --- | --- | --- | --- | --- | --- | --- | --- | --- | --- | --- | --- | --- | --- | --- | --- | --- | --- |
| COC(=O)NCC=Cc1nc(CCC=CC(=O)O[C@H]2CC3CC(=O)O[C@@H](C=CCC(C)C)C[C@@H]4CC[C@H](C)[C@@H](C[C@@H](OC)C[C@H](C2)O3)O4)co1 | -1.35 | -1.77 (inactive) | -4.74 (inactive) | -0.209 (inactive) | -0.562 | 0.162 (inactive) | -0.174 | -0.593 | -2 | -0.201 | -0.466 | -0.445 | -0.42 | 0.659 (inactive) | -0.512 | -1.21 | -0.633 | -0.65 | -0.447 | 0.846 |
| C[C@@H]1OC=C2[C@@H](O)[C@H]3O[C@H]3C(=O)[C@]23[C@H]1[C@H]1C2=C([C@@H](O)[C@H]4O[C@H]4C2=O)[C@@H]3O[C@@H]1C | -0.259 | -0.676 (inactive) | 0.585 (inactive) | 0.0254 (inactive) | -0.957 | -0.101 (inactive) | -0.101 | 0.195 | -0.186 | -0.0689 | -0.636 | -0.0177 | -0.572 | 0.802 (inactive) | 0.0109 | -0.349 | 0.367 | 0.22 | 0.568 | 0.503 |
| COc1cc2c(cc1O)C=[N+](C)CC2 | -0.592 | -1.76 (inactive) | -0.412 (inactive) | -1.25 (inactive) | -0.496 | -0.695 (inactive) | 0.0571 | 0.425 | -0.102 | -0.0967 | 0.136 | 0.148 | -0.0058 | 0.131 (inactive) | 0.668 | -0.11 | -0.414 | 0.137 | -0.14 | 1.35 |
| C[C@@H]1Cc2c(cnc3c2CN(C)CC3)CO1 | -0.377 | -0.0303 (inactive) | -0.591 (inactive) | -0.582 (inactive) | -0.0214 | 0.262 (inactive) | -0.153 | 0.603 | -0.78 | 0.0255 | 0.0529 | -0.228 | -0.368 | -0.377 (inactive) | 0.32 | -0.117 | 1.15 | 0.336 | 0.662 | 1.09 |
| CCCC=C(CCC)[C@@H](NP(=O)(c1ccccc1)c1ccccc1)c1ccccc1 | 0.905 | -0.564 (inactive) | 0.652 (inactive) | 0.0781 (inactive) | 0.732 | -0.431 (inactive) | -0.17 | 1.11 | 0.474 | -0.106 | 0.381 | -0.17 | 0.0101 | -1.55 (inactive) | 0.657 | 0.79 | 0.187 | 0.344 | -0.151 | 0.411 |
| CCOC(=O)[C@H]1CC=C2C(=O)Oc3ccc(Br)cc3[C@@H]21 | 1.41 | -24.8 (active) | -16.2 (active) | -1.8 (inactive) | 2.61 | -0.369 (inactive) | -0.183 | -0.701 | 0.428 | -0.249 | 1.07 | -0.0951 | 0.667 | 0.123 (inactive) | -0.79 | 0.254 | -1.34 | -1.51 | -1.48 | -1.85 |
| COC(=O)[C@H]1C(=O)c2ccccc2O[C@@](C(=O)OC)(c2ccccc2)[C@@H]1c1ccccc1 | -1.47 | -0.644 (inactive) | -1.77 (inactive) | 0.225 (inactive) | -0.565 | 0.161 (inactive) | -0.159 | -0.054 | -1.01 | -0.0093 | 0.118 | -0.246 | -0.354 | -0.959 (inactive) | 0.232 | -0.831 | 0.0442 | -0.27 | 0.435 | 0.315 |
| CCCc1cc2c(n1Cc1cccc(Cl)c1)C(C)C1CN(C(=O)c3ccccc3)C(C)(C(=O)OC)C21 (stereo not given) | -0.287 | -0.319 (inactive) | 0.431 (inactive) | 0.282 (inactive) | 3.21 | -0.449 (inactive) | 0.411 | -0.146 | 1.11 | 0.118 | 0.922 | 1.37 | 1.54 | -3.44 (inactive) | 0.368 | 0.146 | -0.458 | -0.0989 | -1.61 | 1.24 |
| c1ccc(-c2cc3c(nc2-c2ccccc2)CCNC3)cc1 | -0.93 | 0.52 (inactive) | 0.538 (inactive) | 2.17 (inactive) | -0.908 | -0.0201 (inactive) | -0.0831 | 0.297 | -0.73 | -0.238 | 0.035 | -0.193 | -0.165 | -0.326 (inactive) | -0.757 | -0.598 | -0.0212 | -0.419 | -0.419 | 1.09 |
| CN1CCC(c2ccc(CO)cc2)=CC1C1CC1 (stereo not given) | 0.142 | -1.01 (inactive) | -1.39 (inactive) | 0.978 (inactive) | -0.183 | -0.409 (inactive) | -0.308 | 0.062 | -0.218 | -0.154 | 0.262 | -0.368 | -0.49 | 0.596 (inactive) | 0.179 | -0.107 | 0.388 | -0.196 | 0.429 | 0.939 |
| CCCC[C@@H]1C[C@H]1[C@@H](NP(=O)(c1ccccc1)c1ccccc1)c1ccc(Cl)cc1 | -0.571 | -0.513 (inactive) | -10.8 (active) | 0.0654 (inactive) | 0.748 | -0.412 (inactive) | 0.195 | -1.67 | -0.582 | -0.263 | -0.168 | 0.294 | 0.988 | -3.54 (inactive) | -0.668 | -0.924 | -1.5 | -1.57 | -0.818 | 1.18 |
| CN1CCC(c2ccc(CO)cc2)=CC1c1cccs1 (stereo not given) | -0.534 | -0.539 (inactive) | -2.27 (inactive) | 2.81 (inactive) | -1.32 | 0.358 (inactive) | -0.166 | 0.269 | 0.245 | -0.0828 | 0.0161 | -0.367 | -0.17 | -0.0418 (inactive) | -0.474 | -0.323 | 0.0626 | 0.152 | 1.55 | 0.917 |
| O=P(c1ccccc1)(c1ccccc1)N1CC2(CC2)CC(O)(c2ccccc2)C1 (stereo not given) | -0.25 | -1.51 (inactive) | -1.4 (inactive) | -1.9 (inactive) | 3.57 | -0.0435 (inactive) | -0.0208 | -0.62 | 0.498 | 0.066 | 0.68 | 0.704 | 0.969 | -3.24 (inactive) | 0.11 | -0.487 | -0.48 | -0.672 | -0.673 | 0.72 |
| COC(=O)[C@@]1(Cc2ccccc2)[C@H]2c3cc(C(=O)N(C)C)[nH]c3C[C@H]2CN1C(=O)c1ccccc1 | -0.94 | 0.0969 (inactive) | 0.8 (inactive) | 0.98 (inactive) | 0.745 | -0.482 (inactive) | -0.0238 | -1.23 | -0.984 | -0.116 | 0.45 | 0.425 | 0.709 | 0.454 (inactive) | -0.36 | -1.15 | -0.649 | -1.32 | -1.06 | 1.02 |
| COC(=O)[C@@]1(Cc2ccccc2)[C@H]2c3cc(C(=O)N(C)C)n(C)c3C[C@H]2CN1C(=O)c1ccccc1 | -0.0444 | 0.16 (inactive) | 0.923 (inactive) | 0.462 (inactive) | 3.35 | 0.0234 (inactive) | 0.402 | -0.73 | -0.0403 | -0.0391 | 1.5 | -0.0842 | 0.836 | -0.806 (inactive) | 0.358 | -0.214 | 0.0444 | -0.443 | -0.631 | 1.09 |
| OCc1ccc(C2=CC(c3cccs3)N(Cc3cccc(OC(F)(F)F)c3)CC2)cc1 (stereo not given) | 1.08 | -0.583 (inactive) | -3.83 (inactive) | 4.58 (inactive) | 1.1 | 0.398 (inactive) | -0.145 | 0.257 | 0.0155 | -0.1 | 0.916 | -0.236 | -0.0613 | -1.18 (inactive) | -0.0615 | -0.123 | -0.0657 | 0.107 | 0.0824 | 1.18 |
